AmpC inh detg – inhibitors of E. coli AmpC beta-lactamase with detergent | P00811 | AmpC hydrolysis of nitrocefin, absorbance 480 nm, 0.01% Triton | Potency, µM (top dose mostly 114 µM), for the others: at the highest dose activity change, negative = inhibition, actives largely listed as inhibitors | 0.041% of 370,000 active | AID 485294;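 further: 0% = no-compound wells and -100% = no-enzyme wells; nearly all actives have a fitted effect of over 25% in size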
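20 mM phosphate pH 7.0 + 0.01% (detergent screen) or 0.0001% Triton X-100; 5.3 nM AmpC reagent; cpd preinc 15 min RT; nitrocefin (800 uM stock) to start; A480 q20 s × 4 min; Activity was normalised to no-enzyme and no-compound control wells.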
SARS PLP yeast – SARS-CoV PLP inhibition in yeast. S. cerevisiae expressing SARS-CoV PLpro, growth rescue. Potency, µM (titrated, usually from 32.9 µM), inactives show at the top dose activity, positive = growth rescue, most hits filed as activators. 0.19% of 330,000 active. AID 485353; calls by dose curve; further: 0% is about no effect; nearly all actives have a fitted effect of over 55% in size
AmpC no deterg – blocks E. coli AmpC beta-lactamase in detergent-free assay; 0.52% of 330,000 active; P00811; AmpC nitrocefin hydrolysis, absorbance 480 nm, 0.0001% Triton; Potency, µM (doses to about 57.1 µM), for inactives: at the highest dose activity change, negative = inhibition, usual class: inhibitors;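 further: plate controls were no compound for no effect and no enzyme for full effect; nearly all actives have a fitted effect of over 20% in size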
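AmpC (5.3 nM in the dispensed reagent) in 20 mM phosphate pH 7.0 with 0.01% (detergent screen) or 0.0001% Triton X-100 was preincubated with compounds for 15 min at room temperature. Nitrocefin was then added from an 800 uM solution, and hydrolysis was followed at 480 nm.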
Giardia FBPA inh-1 – Giardia lamblia aldolase inhibition | purified Giardia FBPA | Potency, µM (doses to about 59.6 µM), inactives show at the top dose activity, negative = inhibition, hits mostly inhibitors | 0.71% of 290,000 active; further: on the % scale 0 is the no-effect control and ±100 the full control effect; nearly all actives have a fitted effect of over 55% in size
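Giardia FBPA (40 nM reagent) was preincubated 10 min at RT with compound (up to 57.5 uM final), then substrate plus GAPDH/TPI/NAD/arsenate coupling system with diaphorase/resazurin was added; resorufin fluorescence (525/598 nm) was read after 20 min.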
Giardia growth – Giardia lamblia growth inhibition; 5% of 1,500 active; shares compounds with Giardia FBPA inh-1; Potency, µM (highest dose often 57.5 µM), without a hit: at the top dose activity change, negative = inhibition, hits mostly inhibitors; Giardia lamblia trophozoite growth inhibition;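 further: trophozoites exposed to compound for 48 h at 37 °C; on the % scale 0 is the no-effect control and ±100 the full control effect; nearly all actives have a fitted effect of over 70% in size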
Mammalian tox – mammalian cytotoxicity of Giardia aldolase inhibitor hits; shares compounds with Giardia FBPA inh-1; mammalian cell viability counter-screen, qHTS; Potency, µM (series often up to 57.5 µM), without a hit: top-dose viability change, negative = toxicity, actives largely listed as inhibitors; 4% of 1,500 active; AID 2786;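 further: Chinese hamster ovary cells used as mammalian cytotoxicity surrogate; viability measured as cellular ATP by luminescence; compound exposure lasted 48 h before reading; on the % scale 0 is the no-effect control and ±100 the full control effect; nearly all actives have a fitted effect of over 60% in size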
Giardia FBPA inh-2 – confirmation of Giardia fructose-bisphosphate aldolase inhibitors | shares compounds with Giardia FBPA inh-1 | purified Giardia aldolase enzyme activity, qHTS | Potency, µM (titrated, usually from 57.5 µM), without a hit: at the top dose activity change, negative = inhibition, most hits filed as inhibitors | 5% of 1,500 active; further: on the % scale 0 is the no-effect control and ±100 the full control effect; nearly all actives have a fitted effect of over 45% in size
Rabbit aldolase – rabbit FBP aldolase inhibition by Giardia aldolase hits | shares compounds with Giardia FBPA inh-1 | Rabbit muscle FBPA enzyme inhibition, selectivity counter-screen | Potency, µM (series often up to 57.5 µM), without a hit: at the highest dose activity, negative = inhibition, usual class: inhibitors | 4% of 1,500 active | AID 2794; further: on the % scale 0 is the no-effect control and ±100 the full control effect; nearly all actives have a fitted effect of over 60% in size
Target sequence (P00883 whole entry, looked up): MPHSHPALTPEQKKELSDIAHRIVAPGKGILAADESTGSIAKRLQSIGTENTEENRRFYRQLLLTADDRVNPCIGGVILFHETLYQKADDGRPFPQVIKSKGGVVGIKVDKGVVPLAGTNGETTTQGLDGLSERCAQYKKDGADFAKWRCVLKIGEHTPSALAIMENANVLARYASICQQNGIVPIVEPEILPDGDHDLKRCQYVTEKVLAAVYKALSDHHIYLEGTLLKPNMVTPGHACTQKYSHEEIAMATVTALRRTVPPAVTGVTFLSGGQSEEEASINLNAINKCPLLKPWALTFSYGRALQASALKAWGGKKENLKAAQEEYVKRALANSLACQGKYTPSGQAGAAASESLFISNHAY
GAPDH coupling – GAPDH inhibition flagged for Giardia aldolase hits; 6% of 1,500 active; shares compounds with Giardia FBPA inh-1; Potency, µM (series often up to 57.5 µM), for the others: at the top dose activity change, negative = inhibition, most hits filed as inhibitors; GAPDH coupling enzyme counterscreen, biochemical, qHTS; further: on the % scale 0 is the no-effect control and ±100 the full control effect; nearly all actives have a fitted effect of over 55% in size
* marks the source's active call; other numbers are inactive results; ! = a repeat was not active; [ ] = dose if it differs, or a comment. Sampled rows, rich in hits. Any-hit rate of the full collection: about 1.1%. Unless noted, the call rests on the fitted dose curve; in most records, active means well fitted curve in the direction sought with a large enough effect; inconclusive means small, poorly fitted or top-dose-only effect, or another doubt; inactive means no such curve, though single readings can be large; an effect the other way counts as inactive or inconclusive. Potency means the concentration at half of the fitted maximal effect.

For Cc1c2cnn(CC(=O)NC(C)C)c(=O)c2c(C)n1Cc1ccccc1Cl the results were AmpC inh detg -5.0%.
CCOC(=O)c1ccc(N=Nc2c(C)[nH]n(-c3ccccc3)c2=O)cc1 was read as AmpC inh detg inconclusive, SARS PLP yeast -5.4%, AmpC no deterg -15.5%, Giardia FBPA inh-1 10µM*, Giardia growth inconclusive, Mammalian tox 9.1%, Giardia FBPA inh-2 1.2%, Rabbit aldolase 1.1% and GAPDH coupling 8.7%.
`O=C1CN(C(=S)NC(=O)c2ccccc2[N+](=O)[O-])CCN1` gave AmpC inh detg 2.0%, SARS PLP yeast -3.0%, AmpC no deterg -7.6%, Giardia FBPA inh-1 11.2µM*, Giardia growth inconclusive, Mammalian tox -7.4%, Giardia FBPA inh-2 0.4%, Rabbit aldolase 7.9% and GAPDH coupling 11.7%.
For Cc1ccccc1NC(=S)NNC(=O)c1ccco1 the results were AmpC inh detg 2.0%, SARS PLP yeast 2.1%, AmpC no deterg -21.7%, Giardia FBPA inh-1 7.94µM*, Giardia growth inconclusive, Mammalian tox -8.9%, Giardia FBPA inh-2 6.4%, Rabbit aldolase -1.0% and GAPDH coupling 2.5%.
Cc1ccccc1NC(=O)CN1CCN(C)CC1 was read as AmpC inh detg -0.4%, SARS PLP yeast 12.0%, AmpC no deterg -22.0%, Giardia FBPA inh-1 25.1µM*, Giardia growth 10.8%, Mammalian tox -0.6%, Giardia FBPA inh-2 1.1%, Rabbit aldolase 9.4% and GAPDH coupling 12.4%.
For CCc1nnc(N/N=C/c2ccc(O)c(OC)c2)n1N the results were AmpC inh detg -17.6%, SARS PLP yeast -5.7%, AmpC no deterg -22.4%, Giardia FBPA inh-1 20µM*, Giardia growth 2.5%[10.4 µM], Mammalian tox 0.6%, Giardia FBPA inh-2 inconclusive, Rabbit aldolase inconclusive and GAPDH coupling -20.0%.
CCCCn1cnc2c([nH]c3ccccc32)c1=O was read as AmpC inh detg 0.8%, SARS PLP yeast 2.6%, AmpC no deterg -27.5% and Giardia FBPA inh-1 -0.4%.
Screening CSc1ccc(-c2sc(Nc3cccc4ccccc34)n[n+]2-c2ccccc2)cc1 returned AmpC inh detg inconclusive, SARS PLP yeast -3.6%, AmpC no deterg -19.2%, Giardia FBPA inh-1 25.1µM*, Giardia growth 13.6%, Mammalian tox -20.8%, Giardia FBPA inh-2 -19.6%, Rabbit aldolase -20.0% and GAPDH coupling -24.1%.
CCCCN(CCCC)C(=O)CN(C)S(=O)(=O)c1ccc2c(c1)c(=O)n(C)c(=O)n2C was read as AmpC inh detg -7.9%.
COC(=O)CC1Oc2cc3oc4c(c3cc2O1)C(=O)CC(C)(C)C4 (configuration not stated) was read as Giardia FBPA inh-1 0.5%.
For Cc1nn2c(=O)cc(COC(=O)c3ccc(NC(=O)COc4ccc(Cl)cc4)cc3)nc2s1 the results were AmpC inh detg 5.1%.
COc1cc(C2NC(=O)C(C#N)=C(Nc3cccc(C)c3)S2)ccc1O (configuration not stated) was read as AmpC inh detg 5.4%, SARS PLP yeast -2.4%, AmpC no deterg -28.2%, Giardia FBPA inh-1 14.1µM*, Giardia growth 6.6%[10.4 µM], Mammalian tox 2.4%, Giardia FBPA inh-2 -24.3%, Rabbit aldolase 3.7% and GAPDH coupling 13.4%.
For CCCN1C(=O)/C(=C/c2ccc(N3CCOCC3)cc2)NC1=S the results were AmpC inh detg -1.6%, SARS PLP yeast 7.9%, AmpC no deterg -10.9% and Giardia FBPA inh-1 -9.2%.
